This is an account of results in PubChem BioAssay AID720582 (The Scripps Research Institute Molecular Screening Center, 2013).

“And” between values parts separate entries of the source, which are not always exact repeats. Equal entries are not always repeated. Hit rate of the full screen: of about 370,000 compounds, about 2,300 (0.62%) were called active.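 The calls were made as follows: active = inhibition above a per-campaign cutoff equal to the mean of compounds falling between control-based bounds plus 3 SD (cut at about 20% in these data); inactive = the rest.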 The sample as a whole holds a higher share of actives than the screen did. More than one record can exist for a structure, and the calls need not agree.

The target in the assay is Disintegrin and metalloproteinase domain-containing protein 10 (Homo sapiens) (UniProt O14672). Nature of the assay: human ADAM10 inhibitors, primary screen, biochemical, QFRET, HTS (AID 720582).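 Also: 0% = DMSO wells while the 100% control is not disclosed.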 The note with it: recombinant ADAM10, EDANS/DABCYL FRET peptide cleavage, 3 h; at 7 µM; stronger effect = higher value.
Sequence of Disintegrin and metalloproteinase domain-containing protein 10 (Homo sapiens) (O14672 214-748 limits assumed): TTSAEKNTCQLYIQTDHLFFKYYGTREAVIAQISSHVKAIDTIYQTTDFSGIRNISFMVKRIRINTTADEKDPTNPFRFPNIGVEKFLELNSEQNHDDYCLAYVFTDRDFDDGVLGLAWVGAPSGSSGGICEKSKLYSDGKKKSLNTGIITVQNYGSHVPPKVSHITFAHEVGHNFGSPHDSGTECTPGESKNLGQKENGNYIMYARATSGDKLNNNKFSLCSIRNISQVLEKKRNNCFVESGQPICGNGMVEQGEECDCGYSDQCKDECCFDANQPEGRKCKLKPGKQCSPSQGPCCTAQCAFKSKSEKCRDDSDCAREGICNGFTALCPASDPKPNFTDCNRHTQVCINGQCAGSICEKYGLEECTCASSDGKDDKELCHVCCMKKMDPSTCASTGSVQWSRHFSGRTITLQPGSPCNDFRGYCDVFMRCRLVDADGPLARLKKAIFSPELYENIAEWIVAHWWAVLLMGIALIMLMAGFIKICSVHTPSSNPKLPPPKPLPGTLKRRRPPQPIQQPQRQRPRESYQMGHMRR
Turning to `N#Cc1ccccc1OC[C@@H](O)CN1CCC(C(O)(c2ccccc2)c2ccccc2)CC1`, the inhibition is -0.66% (inactive).
Next, `CN(C)c1ccc(NC(=S)N(CCc2ccccc2)C2CC(=O)N(c3c(Cl)cccc3Cl)C2=O)cc1` (configuration not stated): 11.2% (inactive); `COc1cccc(Cn2cc(COC(=O)Nc3ccc(F)cc3)nn2)c1`: 3.55% (inactive); `COc1cccc(CNC(C)C(=O)Nc2ccc(S(=O)(=O)N3CCCC3)cc2)c1` (configuration not stated): -0.95% (inactive).
For the compound `COCc1ccc(C(=O)N2CCc3c([nH]c4ccccc34)C2c2ccccn2)s1` (configuration not stated), the inhibition is 9.76% (inactive).
As to `Fc1ccc2nc(COCc3nc4ccc(F)cc4[nH]3)[nH]c2c1`, the inhibition was 2.8% (inactive).
Regarding `O=C(/C=C/c1ccc(F)cc1)NC(=S)NNC(=O)c1cccnc1`, the inhibition is 22.8% (active).
With `Cc1[nH]c2ccccc2c1C(=O)COC(=O)c1c(-c2ccccc2)noc1C`, the inhibition is 24.7% (active).
On to `CCOC(=O)[C@@H]1[C@H]2COc3ccc(Br)cc3[C@H]2N2C(=O)N(c3ccc(C)cc3)C(=O)[C@@]12C`, for which the inhibition is 1.71% (inactive).
Take `CCOc1cc(NC(=O)CCl)c(OCC)cc1NC(C)=O`: the inhibition is -2.95% (inactive).
With `COc1cc(C2C(C(=O)c3ccco3)=C(O)C(=O)N2c2cc(C)on2)ccc1OCc1ccccc1` (configuration not stated), the inhibition was -2.12% (inactive).
The value for `COc1cc(NC(=O)COC(=O)c2cnc(C)cn2)c(C)cc1[N+](=O)[O-]` was 2.74% (inactive); that for `Cc1nc2ccc(C(=O)N3CCN(C(=O)C(C)(C)C)CC3)cc2n1C1CCCC1` was 1.94% (inactive); that for `COc1ccc(C2CC(c3ccccc3)=NN2C(=O)c2ccc(Cl)c([N+](=O)[O-])c2)cc1` (configuration not stated) was -1.55% (inactive).
Turning to `COc1cccc(NC(=O)C2C(c3ccccc3)C2(Cl)Cl)c1` (configuration not stated), the inhibition was 19.8% (active).
The value for `Cc1ccccc1CS(=O)(=O)Cc1ccc(C(=O)Nc2ccc(Cl)cc2)o1` was -29% (inactive); that for `CC(NCc1ccco1)C(=O)N1CCCCC1` (configuration not stated) was -0.25% (inactive); that for `Cc1cc(C)cc(OCC(=O)O/N=C(\N)Cc2ccc([N+](=O)[O-])cc2)c1` was 6.24% (inactive).
As to `CC(C)(C)OC(=O)CNC(=O)c1[nH]cnc1C(=O)N[C@@H](Cc1ccccc1)C(=O)OCc1ccccc1`, the inhibition is 27% (active).
For the compound `Cc1ccc(S(=O)(=O)N2CCC(N3CCCCCC3)CC2)cc1`, the inhibition is 3.62% (inactive).
Regarding `CCN1C(=O)[C@H]2[C@@H](c3ccc(C)cc3)N3C(=O)N(c4cccc(Br)c4)C(=O)[C@@]3(CC)[C@H]2C1=O`, the inhibition was 4.57% (inactive).
With `COc1ccc([C@H]2CC(=O)C=C(c3ccc(OC(F)(F)F)cc3)C2)cc1OC`, the inhibition is 21% (active).
The value for `CCOC(=O)[C@]12CCCC3=C1N(CCC3)C(=O)[C@@H](CC(=O)N1CCSCC1)C2` was 4.75% (inactive).
With `Cc1ccc(CSc2nnc(SCC(=O)NN=Cc3cc(Br)ccc3F)s2)cc1`, the inhibition is -6.1% (inactive).
Turning to `O=C(c1cccs1)n1nc(NCc2ccccc2)nc1NCc1ccccc1`, the inhibition is -4.16% (inactive).
Next, `COc1ccc(-n2c(SCC(=O)NC3CCCC3)nnc2-c2ccncc2)cc1`: -6.99% (inactive); `O=C(NCc1ccccc1)c1onc(CSc2ccncc2)c1C(=O)NCc1ccccc1`: 6.67% (inactive); `CCc1ccccc1NC(=O)CSc1nnc(-c2cccs2)o1`: -1.28% (inactive).
With `COC(=O)C1NN=C(C(=O)c2ccc(Br)cc2)C1c1cccc(Br)c1` (configuration not stated), the inhibition is 20% (active).
For `O=C(N1CCOCC1)N1CC[C@H]2[C@H](CCCN2Cc2ccc(F)cc2)C1`, the inhibition is -0.66% (inactive).
Take `C=CC[C@H](CC(=O)N(CCO)Cc1ccccc1)C(=O)N[C@@H](COC(=O)[C@@H](CC=C)Cc1ccc(F)cc1)Cc1ccccc1`: the inhibition was 28% (active).
Regarding `COc1ccc(-c2cc(-c3nnc(SCC(=O)Nc4cccc5ccccc45)n3N)[nH]n2)cc1`, the inhibition was -7.36% (inactive).
As to `C[C@H](NC(=O)c1nc[nH]c1C(=O)NCC(=O)OC(C)(C)C)c1ccccc1`, the inhibition was 4.61% (inactive).
For the compound `CCC(=O)Nc1ccc2c(c1)C(=O)N(C)[C@H]1CC[C@H](CC(=O)NCCOC)O[C@@H]1CO2`, the inhibition is 2.62% (inactive).
As for `O=S(=O)(c1cccc(S(=O)(=O)N2CCC(n3nnc4ccccc43)CC2)c1)N1CCCCC1`, the inhibition is 20.5% (active).
Turning to `Cc1ccc(NC(=O)c2nc[nH]c2C(=O)N[C@@H](CCCCNC(=O)OC(C)(C)C)C(=O)OC(C)(C)C)cc1`, the inhibition is 22.4% (active).
Consider `COc1ccc(Cn2cc(COC(=O)N(C)Cc3ccccc3)nn2)cc1`, for which the inhibition is 1.83% (inactive).
As to `CC(C)c1ccc(S(=O)(=O)NC2CCCC2)cc1`, the inhibition was -3.8% (inactive).
The value for `COC(=O)c1ccccc1Sc1c(/C=N/OCc2ccc(Cl)cc2)c(C(F)(F)F)nn1C` was -2.32% (inactive); that for `N/C(Cc1ccc([N+](=O)[O-])cc1)=N\OC(=O)COc1ccc2ccccc2c1` was 29.3% (active); that for `CN(CCc1ccccc1)C(=O)Cn1nc(-c2ccccc2)ccc1=O` was -9.95% (inactive).
As for `CC(=O)C1(C(=O)Nc2nccs2)CC(c2ccccc2C(F)(F)F)=NO1` (configuration not stated), the inhibition was -3.94% (inactive).
As to `C=CS(=O)(=O)N(Cc1nnn(Cc2ccccc2)c1Br)[C@H](C(=O)OC)C(C)C`, the inhibition is 5.21% (inactive).
The value for `c1coc(CCNc2ncnc3ccc(-c4ccc5c(c4)OCO5)cc23)c1` was -144% (inactive); that for `COc1ccc(C(N)c2csc(NC(=O)Nc3cccc(C(F)(F)F)c3)n2)cc1` (configuration not stated) was 25.5% (active).
As for `CC(C)Oc1cc(F)ccc1-c1cc(C(=O)Nc2ccc(F)cc2)[nH]n1`, the inhibition was 5.58% (inactive).
Take `COc1cccc(N2CCN(CC(=O)N(C)Cc3ccc(F)cc3)CC2)c1`: the inhibition is -2.14% (inactive).
Regarding `CN1C[C@]2(C=C3CCCCC3n3c(=O)n(-c4ccccc4)c(=O)n32)N=C1NC(=O)c1ccccc1` (some centres not stated), the inhibition is 5.49% (inactive).
Next, `O=C1[C@H]2[C@@H](c3ccc(C(F)(F)F)cc3)N[C@]3(CCCN(Cc4ccc(Br)cc4)C3=O)[C@H]2C(=O)N1Cc1ccccc1`: 36.9% (active).
Next, `CC(C)N1CCCCC(NC(=O)c2ccc3ccccc3c2)C1=O` (configuration not stated): -1.93% (inactive); `C[C@@H](NC(=O)c1nc[nH]c1C(=O)N1CCN(C(=O)OC(C)(C)C)CC1)c1ccccc1`: -5.64% (inactive).
The value for `C=CCC[C@@H](Cc1ccc(F)cc1)C(=O)OC[C@@H](C)NC(=O)[C@H](CC=C)CC(=O)N(CCO)Cc1ccccc1` was 8.58% (inactive).
`CC(C)c1ccc(S(=O)(=O)N2CCN(C(C)C(=O)NC3CCCC3)CC2)cc1` (configuration not stated): the inhibition is -11.6% (inactive).
Consider `Cc1ccccc1CN1CCCCC(NC(=O)c2cccc(C#N)c2)C1=O` (configuration not stated), for which the inhibition is -1.06% (inactive).
As to `COc1ccc([C@H]2CC(=O)C=C(c3ccc(CO)cc3)C2)cc1`, the inhibition was -0.95% (inactive).
With `C[C@H]1CCC/C=C/C(=O)c2c(O)cc(O)cc2CC(=O)O1`, the inhibition was -6.63% (inactive).
Take `CCOc1ccc(/C=N/NC(=O)C(C)Sc2ccccn2)cc1OCC` (configuration not stated): the inhibition was -1% (inactive).
For `CCOC(=O)C1CCN(C(=O)C(C)(C)NC(=O)Nc2ccc(F)c(F)c2)CC1`, the inhibition was 6.44% (inactive).
In the case of `CC1Cc2ccccc2N1C(=O)CSc1nc2ccccc2o1` (configuration not stated), the inhibition is 3.31% (inactive).
The value for `C=CCN(Cc1ccc2c(c1)OCO2)C(C#CC1CC1)C(C)(C)C` (configuration not stated) was -9.94% (inactive); that for `C=CCC[C@@H](Cc1ccc(F)cc1)C(=O)OC[C@H](Cc1c[nH]c2ccccc12)NC(=O)[C@@H](CC=C)CC(=O)N(CCO)Cc1ccccc1` was 41.8% (active).
On to `CCCCOCCCNC(=O)C[C@H]1C[C@@]2(C(=O)OC)C(=C[C@H](COCc3ccccc3)O[C@@H]2C)N(Cc2cccc3ccccc23)C1=O`, for which the inhibition was 11.9% (inactive).
Regarding `O=C(OCc1ccc(-c2ccccc2)cc1)c1cccc(O)c1`, the inhibition was 23.1% (active).
`CNC(=O)c1[nH]cnc1C(=O)N[C@@H](CC(C)C)C(=O)OCc1ccccc1`: the inhibition is -0.66% (inactive).
Next, `Cc1cnc(C(=O)OCc2c(C)cc(C(C)(C)C)cc2C)cn1`: 21.7% (active).
For `COc1ccccc1OCCOc1ccc(/C=C2\C(=N)N3N=C(C)SC3=NC2=O)cc1`, the inhibition was -72.1% (inactive).
Next, `C[C@H](C(=O)N(C)c1ccccc1)[C@@H](O)c1ccc(Cl)cc1`: 2.56% (inactive); `Cc1nc(CNc2ncnc3ccc(-c4ccc5c(c4)OCO5)cc23)cs1`: -136% (inactive).
`CC1(C(=O)NCc2ccc3c(c2)OCO3)CCN1C(=O)Cc1cccc2ccccc12` (configuration not stated): the inhibition is -4.08% (inactive).
Turning to `Cc1csc(NC(=O)CSc2nnc(-c3cccnc3)o2)n1`, the inhibition is -10.7% (inactive).
Take `CCOc1ccc(N2C(=O)CC(N(CCc3ccc(OC)c(OC)c3)C(=S)Nc3ccccc3)C2=O)cc1` (configuration not stated): the inhibition was 23.9% (active) and 6.83% (inactive).
Next, `COc1ccc(N2CCN(CCNS(=O)(=O)c3ccc(Cl)s3)CC2)cc1`: 0.29% (inactive); `Cc1cccc(C(=O)Nc2c(-c3ccc(F)cc3)nc3ncccn23)c1`: -329% (inactive); `CCCCC(=O)N[C@@H]1CC[C@@]23CCCN2C(=O)CCC[C@H]3[C@H]1C`: -8.02% (inactive).
With `O=C1CC[C@@H](COc2ccc3[nH]cc(-c4ccccc4)c3c2-c2ccccc2)N1`, the inhibition is -16.4% (inactive).
Consider `N#C/C(=C\c1cccnc1)C(=O)Nc1ccc(SC(F)F)cc1`, for which the inhibition is 9.34% (inactive).
`CC(=O)OC12CCCN(C1)/C(=C/c1ccncc1)C2` (configuration not stated): the inhibition is -16.8% (inactive).
For the compound `COC(=O)C1CN(CCc2ccccc2)CCS(=O)(=O)N1Cc1ccc(F)cc1` (configuration not stated), the inhibition was -11.1% (inactive).
Regarding `CCCOc1ccc(F)cc1-c1cc(C(=O)NCc2ccc(F)cc2)[nH]n1`, the inhibition was 15.3% (inactive).
Take `COc1cccc(NC(=O)C/C(C)=N/NC(=O)C2CCCCC2)c1`: the inhibition is 15.3% (inactive).
Next, `NC(=O)c1ccccc1N(Cc1ccccc1)S(=O)(=O)c1ccccc1`: 14.4% (inactive).
With `Cc1cc(C)n2ncc(C(=O)Nc3ccc4c(c3)OCCO4)c2n1`, the inhibition was -3.85% (inactive).
